miR-122 sensor – inhibitors of miR-122 in Huh7 cells. hit rate 0.3% among 340,000. Huh7 miR-122 Renilla luciferase sensor, 48 h; neutral wells = 0, positive control = 100. activation (reporter increase), % at 12.5 µM;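 active means mean replicate activation score at least 90 and every replicate individually at or above 90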;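 further: higher luciferase means less miR-122 activity so hits act as miR-122 inhibitors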
Glyco luc inh – blocks N-linked glycosylation in D54 reporter cells | D54 ERlucT glycosylation luciferase reporter, 24 h; percent of 100 nM tunicamycin response | reporter increase, % at 12.5 µM | hit rate 0.23% among 360,000 | AID 588692;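 active means mean luciferase reporter signal, scaled so untreated is 0 and the glycosylation-blocking control 100, at or above a set limit in every replicate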;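 further: luciferase carries N-glycosylation sites so blocking glycosylation raises the light; 0% = median of neutral control wells and 100% = median of 100 nM tunicamycin wells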
NRP1-CendR mod – NRP-1/CendR interaction modulation | hit rate 0.85% among 360,000 | FAM-RPARPAR peptide binding to NRP-1, fluorescence polarization | inhibition, % at 25 µM;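 active means inhibition or corrected inhibition above about 18%, plus a signal ratio from 0.5 to 1.5, limit read from the data, passing the limit was not always enough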
DNA FID counter – counter-screen for HCV NS3 helicase inhibitors: DNA intercalator displacement; DNA fluorescent intercalator displacement, fluorescence; inhibition, % at 7.9 µM; hit rate 0.17% among 290,000; in the data active means inhibition above about 37%;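 further: 0% = vehicle and 100% = reference compound; higher means more ethidium bromide displaced from hairpin DNA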
RAD52 inh – RAD52 (human) annealing inhibition | recombinant RAD52 DNA annealing, FRET fluorescence | P43351 | inhibition, % at 18.7 µM | AID 651710 | hit rate 0.46% among 360,000;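 active means every replicate showing at least 50% inhibition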
RAD54 inh – blocks human RAD54 Holliday junction branch migration; Q92698; FAM/BHQ fluorescence; inhibition, % at 10.4 µM; hit rate 0.14% among 360,000; AID 602329;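 active means mean normalized replicate activity at least 40 and at least half of replicates scoring 40 or more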;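 further: 0% = median of neutral control wells and 100% = median of positive control wells; inhibitors cause a drop in the FAM fluorescence signal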
Target sequence (Q92698 whole entry, looked up): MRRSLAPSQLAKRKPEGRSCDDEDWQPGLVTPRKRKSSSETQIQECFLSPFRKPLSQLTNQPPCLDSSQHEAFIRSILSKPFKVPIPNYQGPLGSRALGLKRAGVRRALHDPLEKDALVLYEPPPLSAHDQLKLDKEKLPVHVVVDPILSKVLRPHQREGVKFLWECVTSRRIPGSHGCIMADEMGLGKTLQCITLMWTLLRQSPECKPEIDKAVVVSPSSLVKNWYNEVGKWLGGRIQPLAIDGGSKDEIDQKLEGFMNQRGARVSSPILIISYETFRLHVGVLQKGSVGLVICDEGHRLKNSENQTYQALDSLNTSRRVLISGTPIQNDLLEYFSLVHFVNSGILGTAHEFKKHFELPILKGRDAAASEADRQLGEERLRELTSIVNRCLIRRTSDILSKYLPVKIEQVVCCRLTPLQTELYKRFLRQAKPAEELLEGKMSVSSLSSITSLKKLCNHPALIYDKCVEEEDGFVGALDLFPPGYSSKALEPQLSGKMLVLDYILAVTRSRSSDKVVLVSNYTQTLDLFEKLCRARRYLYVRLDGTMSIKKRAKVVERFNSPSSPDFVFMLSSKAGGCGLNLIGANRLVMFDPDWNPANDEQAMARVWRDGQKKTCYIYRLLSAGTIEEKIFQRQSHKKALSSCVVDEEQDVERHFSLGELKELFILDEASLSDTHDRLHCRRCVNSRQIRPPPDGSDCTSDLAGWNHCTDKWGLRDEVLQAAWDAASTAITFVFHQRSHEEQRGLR
Active calls of the source: *; / = no result shown; [ ] = another dose, or the depositor's remark. Sampled rows, rich in hits. Any-hit rate of the full collection: about 1.5%.

SMILES | miR-122 sensor | Glyco luc inh | NRP1-CendR mod | DNA FID counter | RAD52 inh | RAD54 inh
Cc1noc(C)c1S(=O)(=O)Nc1ccc2c(c1)C(=O)N([C@H](C)CO)C[C@@H](C)[C@H](CN(C)C(=O)NC1CCCCC1)OCCCC[C@@H](C)O2 | -4[16.7 µM] | / | / | / | -47 | 2
OC[C@@H]1[C@H](c2ccc(/C=C/c3ccccc3)cc2)[C@H]2CN(Cc3cccnc3)CCCCN12 | -25[16.7 µM] | / | / | / | 59* | 5
CC(C)C#Cc1cnc2c(c1)C(=O)N([C@@H](C)CO)C[C@@H](C)[C@@H](CN(C)C(=O)c1cnccn1)O2 | 2[16.7 µM] | / | / | / | 15 | -4
CCCC(=O)N1CCC2(CC1)CN(C(C)=O)[C@H](CO)c1c2c2ccc(OC)cc2n1C | / | / | / | / | -1 | /
C[C@H]1CN([C@@H](C)CO)S(=O)(=O)c2ccc(C3=CCCC3)cc2O[C@H]1CN(C)C(=O)C1CC1 | 4[16.7 µM] | / | / | / | / | /
Cc1noc(C)c1NC(=O)N(C)C[C@H]1Oc2ncc(C#CCN(C)C)cc2C(=O)N([C@H](C)CO)C[C@H]1C | 20[16.7 µM] | / | / | / | -12 | 3
COc1cccc(C2(c3cccc(OC)c3)CC2C(=O)Nc2ccc(F)cc2)c1 (configuration not stated) | 108* | -2 | 4 | -8 | -24 | 1
Cc1cccc(CN2CCN(C3CN(Cc4cn(Cc5cccc(Cl)c5)nn4)S(=O)(=O)C3)CC2)c1 (configuration not stated) | / | / | 23* | / | -28 | /
C[C@H](CO)N1C[C@H](C)[C@@H](CN(C)Cc2ccc(C(F)(F)F)cc2)Oc2c(NC(=O)c3cnccn3)cccc2C1=O | 114*[16.7 µM] | / | / | / | -7 | 3
CCOCCCNC(=O)c1cc2c(=O)n(CC)c3ccccc3c2s1 | -1 | 41* | 15 | -30 | -15 | 3
C#CCOCCOCCOCCNc1nc(N2CCN(C(=O)CCCCCCCCCCNC(=O)Cn3cc(CCCCCN)nn3)CC2)nc(N2CCN(C(=O)CCCCCCCCCCNC(=O)[C@@H](CCSC)n3cc(CCO)nn3)CC2)n1 | -4 | 6 | 1 | / | 52* | 0
COc1ccc(-c2ccc(C)cc2)cc1[C@H]1[C@@H]2C=CCC[C@@]2(C)C(=O)N1Cc1ccccc1 | 85 | -4 | 9 | / | -10 | -10
CCN(CC)CCn1c(NCc2cccc(OC)c2OC)nc2ccccc21 | -1 | -4 | 21* | 8 | / | 6
Cc1ccc(SCCNC(=O)c2ccccc2)cc1 | 0 | 1 | 6 | -5 | / | -3
C[C@@H]1CN([C@H](C)CO)C(=O)c2cccc(NC(=O)C3CC3)c2O[C@H]1CN(C)Cc1ccc(C(F)(F)F)cc1 | 106*[16.7 µM] | / | / | / | 2 | -3
CCN(CC)C(=O)CN1C(=O)/C(=C/c2ccccc2)SC1=S | -7 | -1 | 20* | -5 | -11 | -4
O=C(C[C@H]1C[C@H]2c3cc(NS(=O)(=O)c4ccc(F)cc4)ccc3O[C@H]2[C@@H](CO)O1)NC1CCCCC1 | -3[16.7 µM] | / | / | / | 6 | 3
CCOc1ccc(NC(=O)c2cc(S(=O)(=O)N3CCOCC3)cs2)cc1 | / | -2 | 2 | -16 | -2 | -10
Cc1cc(C(O)c2ncc(-c3ccccc3)[nH]2)ccc1F (configuration not stated) | 158* | -1 | 0 | / | / | -9
O=C(Cn1cc[n+](Cc2ccccc2)c1)c1ccc([N+](=O)[O-])cc1 | / | 12 | -6 | 44* | 4 | /
O=S(=O)(c1ccccc1)c1cc(O)ccc1O | 221* | 2 | -2 | -3 | 0 | 9
OCCN1CCN(CC/C=C2/c3ccccc3CSc3ccccc32)CC1 | -3 | -2 | -5 | / | 18 | -6
COc1ccc2c(c1)[C@H]1[C@H](CO2)[C@H](c2ccccc2)[C@]2(C)C(=O)Nc3ccccc3C(=O)N12 | -10 | 67* | 14 | / | -6 | 0
CCCC#Cc1ccc([C@@H]2[C@H](CO)N3CCCCN(CC4CC4)C[C@@H]23)cc1 | -29[16.7 µM] | / | / | / | 31 | 1
CCOC(=O)C1CCN(S(=O)(=O)c2ccc3c(c2)CCN3C(=O)C2CCC2)CC1 | -7 | 1 | 22* | -37 | / | -6
C[C@H](CO)N1C[C@H](C)[C@@H](CN(C)C(=O)Nc2ccc(F)cc2)Oc2c(NC(=O)C3CCOCC3)cccc2C1=O | 2[16.7 µM] | / | / | / | -1 | 5
O=C1CNC[C@@H]2[C@H](c3ccc(C4=CCCC4)cc3)[C@@H](CO)N12 | / | / | / | / | -6 | /
COC(=O)C[C@H]1CC[C@@H]2[C@H](COc3ccc(NC(=O)c4cc(C)on4)cc3C(=O)N2C)O1 | 32[16.7 µM] | / | / | / | -14 | 4
CNC[C@H]1OCCCC[C@H](C)Oc2ccc(NC(=O)NC(C)C)cc2C(=O)N([C@@H](C)CO)C[C@@H]1C | 22[16.7 µM] | / | / | / | -203 | -12
